# Laboratory results: PubChem BioAssay AID720518 (National Center for Advancing Translational Sciences (NCATS), 2013)
# Inconclusive results are not listed. Activity calls are given as the source filed them. The call rests on the fitted dose curve.
# Test: qHTS for Inhibitors of Cell Surface uPA Generation: Wild-type Protective Antigen (WT-PrAg) Counterscreen for Cherry-picked Compounds; further: 0% is about no effect
# Conditions: cells, WT protective antigen toxicity counterscreen; series mostly up to 115 µM; activity (protection): at the top concentration
row,SMILES,activity (protection)
1,CCOc1ncccc1C(=O)NCc1ccccc1Cl,1.05% (inactive)
2,CCOc1cc(/C=C(\C#N)C(=O)NCc2cccnc2)ccc1O,-1.63% (inactive)
3,Cc1ccc(/C=C/C(=O)O)cc1S(=O)(=O)N1CCc2ccccc21,-1.49% (inactive)
4,O=C(Cc1n[nH]c(=O)c2ccccc12)Nc1cccc(S(=O)(=O)N2CCCCCC2)c1,-2.16% (inactive)
5,CCCCN(CC(=O)NCc1ccc(F)cc1)C(=O)c1ccco1,1.58% (inactive)
6,O=c1[nH]c(=O)n(CCc2ccccc2)c(O)c1C=NC1CC1,-0.566% (inactive)
7,COCC(=O)N1Cc2ccccc2-n2nncc2C1,1.67% (inactive)
8,CCC1Nc2ncnc(N3CCCCC3)c2N(Cc2ccc(Cl)cc2)C1=O (configuration not stated),0.603% (inactive)
9,C[C@]12CCC(O)CC1CCC1C2CC[C@]2(C)C(c3cc(C(F)(F)F)n[nH]3)CCC12 (some centres not stated),-2.57% (inactive)
10,CCN(CC)CCNC(=O)/C(=C/c1cn(CC)c2ccccc12)NC(=O)c1cc(OC)c(OC)c(OC)c1,0.845% (inactive)
11,CC1Cc2nc(SCC(=O)Nc3ccc4c(c3)OCO4)n(-c3ccc(F)cc3)c(=O)c2S1 (configuration not stated),-0.181% (inactive)
12,CN(Cc1ccc(C(C)(C)C)cc1)C(=O)Cc1ccc(S(=O)(=O)N2CCOCC2)s1,-2.37% (inactive)
13,O=C(/C=C/c1ccc(O)c(O)c1)O[C@@H]1C[C@](O)(C(=O)O)C[C@@H](O)[C@H]1O,-0.319% (inactive)
14,CCOc1ccc(N(CC(=O)Nc2ccc(CC)cc2)S(=O)(=O)c2c(C)[nH]c(=O)[nH]c2=O)cc1,-0.814% (inactive)
15,O=C(NC1CC1)C1CCCN(C(=O)NC2CCCCC2)C1 (configuration not stated),-1.16% (inactive)
16,CCc1nnc(NC(=O)CSc2nnnn2-c2cccc(C(C)=O)c2)s1,-0.331% (inactive)
17,O=C(O)CNC(=S)N(Cc1ccccc1)Cc1cccnc1,-0.77% (inactive)
18,COc1cc(NS(=O)(=O)c2ccc(NC(=S)NC(=O)COc3ccccc3OC)cc2)nc(OC)n1,-0.642% (inactive)
19,O=C(Cc1ccc(Cl)cc1)NC(=S)Nc1ccccc1O,2.16% (inactive)
20,CC1CCCC(NC(=O)CNC(=S)N(Cc2ccccc2)Cc2cccs2)C1C (configuration not stated),-1.4% (inactive)
21,CCc1ccc(OCC(=O)N(Cc2cccs2)C2CCS(=O)(=O)C2)cc1 (configuration not stated),1.58% (inactive)
22,COc1ccc2nc(SC(C)C(=O)NC3(C#N)CCCCC3)[nH]c2c1 (configuration not stated),-1.42% (inactive)
